# Source: PubChem BioAssay (EPA / NIEHS)
# Inconclusive results are not listed. Calls of active or inactive are those of the source. Rule for the calls: active = hit-call score of the fitted dose curve at least 0.9, where 1 is the maximum; inconclusive = response in the unintended direction; inactive = score below 0.9.
# What was measured:
# [1] = TOX21_p53_BLA_p2_viability: Viability Assessment in the Tox21 HCT-116 p53 Agonism Beta-lactamase Assay, Phase 2 (AID 2283591);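 note: actives lower the ATP signal meaning cytotoxicity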
# Outline: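 HCT-116 p53-bla cells (4000/well) rested 5 h at 37C, then received compounds in DMSO (217-fold dilution) for 16 h at 37C, 5% CO2. After the CCF4 read, CellTiter-Glo was added; ATP luminescence was read after 30 min at room temperature.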
# [2] = biological target: Cellular tumor antigen p53 (Homo sapiens) (UniProt P04637); experiment: TOX21_p53_BLA_p2_ratio: Tox21 HCT-116 p53 Agonism Beta-lactamase Assay, Ratio, Phase 2 (AID 2283592)
# Outline: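 An inducible beta-lactamase reporter in HCT116 cells signals p53 pathway activation. After 16 h chemical exposure at 37C, cells load CCF4-AM substrate for 2 h at room temperature; activity is the cleaved/uncleaved emission ratio relative to DMSO.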
# [3] = TOX21_p53_BLA_p3_viability: Viability Assessment in the Tox21 HCT-116 p53 Agonism Beta-lactamase Assay, Phase 3 (AID 2283593);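 note: cells exposed to compound for 16 h before reading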
# Outline: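 HCT-116 cells (4000/well) rested 5 h at 37C, then got DMSO compounds by pin tool (217-fold dilution) for 16 h at 37C, 5% CO2. After the bla read, CellTiter-Glo was added and luminescence read at 30 min, room temperature.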
# [4] = biological target: Cellular tumor antigen p53 (Homo sapiens) (UniProt P04637); experiment: TOX21_p53_BLA_p3_ratio: Tox21 HCT-116 p53 Agonism Beta-lactamase Assay, Ratio, Phase 3 (AID 2283596)
# Outline: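 HCT116 p53-bla cells (4000/well) given compound in DMSO (217-fold dilution) after 5 h, incubated 16 h at 37C. CCF4-AM substrate 2 h at room temperature; 460/530 nm emission ratio, gain fitted against DMSO.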
# [5] = TOX21_p53_BLA_p4_viability: Viability Assessment in the Tox21 HCT-116 p53 Agonism Beta-lactamase Assay, Phase 4 (AID 2283597);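 note: hits lower the luminescence signal meaning cytotoxicity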
# Outline: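 Compound exposure of HCT116 cells lasts 16 h at 37C, 5% CO2, with DMSO stocks diluted 217-fold. Cellular ATP is then quantified by CellTiter-Glo luminescence after 30 min at room temperature.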
# [6] = biological target: Cellular tumor antigen p53 (Homo sapiens) (UniProt P04637); experiment: TOX21_p53_BLA_p5_ratio: Tox21 HCT-116 p53 Agonism Beta-lactamase Assay, Ratio, Phase 5 (AID 2283599)
# Outline: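 HCT-116 cells carrying a p53-inducible beta-lactamase reporter were seeded at 4000 cells/well and dosed after 5 h with compound in DMSO (217-fold dilution). After 16 h at 37C, CCF4-AM substrate was added for 2 h, and the 460/530 nm emission ratio was scored as gain-of-signal versus DMSO.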
# [7] = biological target: Cellular tumor antigen p53 (Homo sapiens) (UniProt P04637); experiment: TOX21_p53_BLA_p4_ratio: Tox21 HCT-116 p53 Agonism Beta-lactamase Assay, Ratio, Phase 4 (AID 2283601)
# Outline: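 HCT116 cells carrying an inducible beta-lactamase reporter were plated at 4000 cells/well, rested 5 h, then exposed to compounds in DMSO (217-fold dilution) for 16 h at 37C. CCF4-AM substrate was loaded 2 h at room temperature; 460/530 nm emission ratio scored gain-of-signal versus DMSO.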
# [8] = TOX21_p53_BLA_p5_viability: Viability Assessment in the Tox21 HCT-116 p53 Agonism Beta-lactamase Assay, Phase 5 (AID 2283600)
# Outline: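 Counter-readout for cytotoxicity: ATP-dependent luminescence from CellTiter-Glo, read in the beta-lactamase wells after 30 min at RT, following a 16 h compound exposure at 37C.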
# [9] = biological target: THRB (gene 7068) (UniProt P10828); experiment: TOX21_TRB_BLA_Antagonist_Followup_ratio: Tox21 Thyroid Hormone Receptor beta Antagonism Beta-lactamase (BLA) Follow-Up Assay, Ratio (AID 2283958)
# Outline: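 HEK293T cells with a GAL4-TRb LBD fusion and UAS-bla reporter, 3,000 cells/well in phenol red-free DMEM with 2% charcoal-stripped FBS. Exposed 18 h at 37C to 11 concentrations in triplicate; CCF4 460:530 nm ratio after 2 h, DMSO-referenced.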
# [10] = TOX21_TRB_BLA_Antagonist_Followup_viability: Viability Assessment in the Tox21 Thyroid Hormone Receptor beta Antagonism Beta-lactamase (BLA) Follow-Up Assay (AID 2283961)
# Outline: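 Cytotoxicity is measured in parallel with the antagonist-mode TRβ beta-lactamase screen, using ATP-coupled luciferase luminescence. Engineered HEK293T cells are treated for 18 h with 11-point compound series in triplicate.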
# [11] = biological target: THRB (gene 7068) (UniProt P10828); experiment: TOX21_TRB_COA_Antagonist_Followup_ratio: Tox21 Thyroid Hormone Receptor beta Antagonism through Coactivator Recruitment Follow-Up Assay, Ratio (AID 2283967)
# Outline: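 Cell-free TR-FRET coactivator recruitment with GST-tagged TRβ LBD (5.0 nM) and fluorescein-labeled SRC-2 peptide (200 nM) detected by terbium anti-GST antibody (2 nM). The 520:495 nm emission ratio was normalized to DMSO (0%) and T3 (100%).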
# [12] = biological target: Retinoic acid receptor RXR-alpha (Homo sapiens) (UniProt P19793); experiment: TOX21_TR_RXR_BLA_Antagonist_Followup_ratio: Tox21 Thyroid Hormone Receptor beta Retinoid X Receptor alpha (RXRa) Antagonism Beta-lactamase (BLA) Follow-Up Assay, Ratio (AID 2283972)
# Outline: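 Antagonist mode used GAL4 UAS-driven beta-lactamase in HEK293T cells expressing RXRa, treated for 16 h with compound concentration series. Activity was taken from the blue/green (460:530 nm) ratio of cleaved to uncleaved substrate.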
# [13] = TOX21_TR_RXR_BLA_Antagonist_Followup_viability: Viability Assessment in the Tox21 Thyroid Hormone Receptor beta Retinoid X Receptor alpha (RXRa) Antagonism Beta-lactamase (BLA) Follow-Up Assay (AID 2283979)
# Outline: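 RXRa-UAS-bla HEK293T cells seeded 2,500/well in phenol red-free DMEM with 2% charcoal-stripped FBS, attached 5 h, then exposed to compounds at 11 concentrations in triplicate for 16 h at 37C/5% CO2. Viability read by CellTiter-Glo ATP luminescence; bidirectional fit versus DMSO.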
# Sequence of Cellular tumor antigen p53 (Homo sapiens) (P04637 whole entry, looked up): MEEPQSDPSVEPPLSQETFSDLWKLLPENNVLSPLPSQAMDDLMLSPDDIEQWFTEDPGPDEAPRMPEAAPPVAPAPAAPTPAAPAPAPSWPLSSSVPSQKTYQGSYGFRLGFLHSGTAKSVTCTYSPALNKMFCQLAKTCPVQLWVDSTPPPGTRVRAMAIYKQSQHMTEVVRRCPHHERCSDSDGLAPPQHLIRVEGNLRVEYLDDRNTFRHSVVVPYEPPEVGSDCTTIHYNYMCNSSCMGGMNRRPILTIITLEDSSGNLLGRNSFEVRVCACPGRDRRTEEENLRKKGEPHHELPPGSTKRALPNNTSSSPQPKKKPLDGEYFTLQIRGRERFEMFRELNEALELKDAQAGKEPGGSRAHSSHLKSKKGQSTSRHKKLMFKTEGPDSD
# Sequence of THRB (gene 7068) (P10828 whole entry, looked up, the tested form may be a part): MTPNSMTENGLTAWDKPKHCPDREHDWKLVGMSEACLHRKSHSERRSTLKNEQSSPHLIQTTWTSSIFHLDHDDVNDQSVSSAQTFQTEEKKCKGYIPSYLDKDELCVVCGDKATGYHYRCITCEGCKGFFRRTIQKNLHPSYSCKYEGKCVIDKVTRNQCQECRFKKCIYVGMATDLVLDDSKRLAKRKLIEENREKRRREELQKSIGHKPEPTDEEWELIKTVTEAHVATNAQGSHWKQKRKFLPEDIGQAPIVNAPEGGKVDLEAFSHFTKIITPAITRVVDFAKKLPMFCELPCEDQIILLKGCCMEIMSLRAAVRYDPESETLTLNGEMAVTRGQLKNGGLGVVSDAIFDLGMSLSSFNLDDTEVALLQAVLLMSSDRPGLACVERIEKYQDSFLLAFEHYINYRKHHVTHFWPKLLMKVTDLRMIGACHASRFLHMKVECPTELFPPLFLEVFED
# Sequence of Retinoic acid receptor RXR-alpha (Homo sapiens) (P19793 whole entry, looked up, the tested form may be a part): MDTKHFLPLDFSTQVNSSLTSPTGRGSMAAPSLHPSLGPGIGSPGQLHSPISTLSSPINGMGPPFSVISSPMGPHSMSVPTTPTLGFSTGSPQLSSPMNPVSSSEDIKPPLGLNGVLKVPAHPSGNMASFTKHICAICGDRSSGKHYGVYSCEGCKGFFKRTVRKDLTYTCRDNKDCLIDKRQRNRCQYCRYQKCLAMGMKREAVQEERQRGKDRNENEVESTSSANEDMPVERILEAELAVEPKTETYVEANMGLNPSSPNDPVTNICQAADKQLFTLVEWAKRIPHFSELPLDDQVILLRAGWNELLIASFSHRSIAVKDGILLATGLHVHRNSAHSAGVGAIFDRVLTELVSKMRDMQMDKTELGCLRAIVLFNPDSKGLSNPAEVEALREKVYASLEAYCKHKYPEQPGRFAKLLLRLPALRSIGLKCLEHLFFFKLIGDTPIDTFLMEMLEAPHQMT
smiles,measurement,setting,value
Cc1ccc2c(Br)cc(Br)c(O)c2n1,outcome,[1],inactive
same,AC50,[2],40.4 µM (active)
same,outcome,[3],inactive
same,outcome,[4],inactive
same,AC50,[5],16.8 µM (active)
same,outcome,[6],inactive
same,AC50,[7],43 µM (active)
CN(C)CCCCl,outcome,[1],inactive
same,outcome,[2],inactive
same,outcome,[3],inactive
same,outcome,[4],inactive
same,outcome,[5],inactive
same,outcome,[6],inactive
same,outcome,[7],inactive
Cc1cc(Nc2ccc(O)cc2)ccc1N,outcome,[1],inactive
same,outcome,[2],inactive
same,AC50,[3],46.7 µM (active)
same,AC50,[4],41.2 µM (active)
same,outcome,[5],inactive
same,outcome,[6],inactive
same,outcome,[7],inactive
O=C(O)C(=O)Nc1cccc(-c2nn[nH]n2)c1,outcome,[1],inactive
same,outcome,[2],inactive
same,outcome,[3],inactive
same,outcome,[4],inactive
same,outcome,[5],inactive
same,outcome,[6],inactive
same,outcome,[7],inactive
CCOC(=O)[C@H](CCc1ccccc1)N[C@@H](C)C(=O)N1[C@H](C(=O)O)C[C@@H]2CCC[C@@H]21,outcome,[1],inactive
same,outcome,[2],inactive
same,outcome,[3],inactive
same,outcome,[4],inactive
same,outcome,[5],inactive
same,outcome,[6],inactive
same,outcome,[7],inactive
C1CC(COCC2CO2)CCC1COCC1CO1 (centres undefined),outcome,[1],inactive
same,outcome,[2],inactive
same,outcome,[3],inactive
same,outcome,[4],inactive
same,outcome,[5],inactive
same,outcome,[6],inactive
same,outcome,[7],inactive
CC[C@H](NC(C)C)[C@H](O)c1ccc(O)c2[nH]c(=O)ccc12,outcome,[1],inactive
same,outcome,[2],inactive
same,outcome,[3],inactive
same,outcome,[4],inactive
same,outcome,[5],inactive
same,outcome,[6],inactive
same,outcome,[7],inactive
CCC(C(=O)OCCN(CC)CC)c1ccccc1 (centres undefined),outcome,[1],inactive
same,outcome,[2],inactive
same,outcome,[3],inactive
same,outcome,[4],inactive
same,outcome,[5],inactive
same,outcome,[6],inactive
same,outcome,[7],inactive
Cc1cc(C)c(N)c(Cl)c1,outcome,[1],inactive
same,outcome,[2],inactive
same,outcome,[3],inactive
same,outcome,[4],inactive
same,outcome,[5],inactive
same,outcome,[6],inactive
same,outcome,[7],inactive
Cn1cc(NC(=O)c2cc(NC(=O)c3cc(NC=O)cn3C)cn2C)cc1C(=O)NCCC(=N)N,outcome,[1],inactive
same,outcome,[2],inactive
same,outcome,[3],inactive
same,outcome,[4],inactive
same,outcome,[5],inactive
same,outcome,[6],inactive
same,outcome,[7],inactive
COc1cc(/C=C/c2ccccc2)oc(=O)c1,outcome,[1],inactive
same,outcome,[2],inactive
same,outcome,[3],inactive
same,outcome,[4],inactive
same,outcome,[5],inactive
same,outcome,[6],inactive
same,outcome,[7],inactive
CC(=O)NCCCCCC(=O)O,outcome,[1],inactive
same,outcome,[2],inactive
same,outcome,[3],inactive
same,outcome,[4],inactive
same,outcome,[5],inactive
same,outcome,[6],inactive
same,outcome,[7],inactive
CCCN(CCC)C(=O)C(CCC(=O)OCCCN1CCN(CCOC(=O)Cc2c(C)n(C(=O)c3ccc(Cl)cc3)c3ccc(OC)cc23)CC1)NC(=O)c1ccccc1 (centres undefined),outcome,[1],inactive
same,outcome,[2],inactive
same,outcome,[3],inactive
same,outcome,[4],inactive
same,outcome,[5],inactive
same,outcome,[6],inactive
same,outcome,[7],inactive
O=S(=O)(c1ccccc1)c1ccc(Cl)cc1,outcome,[1],inactive
same,outcome,[2],inactive
same,outcome,[3],inactive
same,outcome,[4],inactive
same,outcome,[5],inactive
same,outcome,[6],inactive
same,outcome,[7],inactive
C[N+]1(C)CCC(=C(c2ccccc2)c2ccccc2)CC1,outcome,[1],inactive
same,outcome,[2],inactive
same,outcome,[3],inactive
same,outcome,[4],inactive
same,outcome,[5],inactive
same,outcome,[8],inactive
C1=CC2C3C=CC(C3)C2C1 (centres undefined) (tested in a mixture with another compound),outcome,[1],inactive
same,outcome,[2],inactive
same,outcome,[3],inactive
same,outcome,[4],inactive
same,outcome,[5],inactive
same,outcome,[8],inactive
CO[C@H]1/C=C/O[C@@]2(C)Oc3c(C)c(O)c4c(O)c(c5c(c4c3C2=O)=NC2(CCN(CC(C)C)CC2)N=5)NC(=O)/C(C)=C\C=C\[C@H](C)[C@H](O)[C@@H](C)[C@@H](O)[C@@H](C)[C@H](OC(C)=O)[C@@H]1C,outcome,[1],inactive
same,outcome,[2],inactive
same,outcome,[3],inactive
same,outcome,[4],inactive
same,outcome,[5],inactive
same,outcome,[8],inactive
same,outcome,[7],inactive
O=C1c2ccccc2C(=O)C1c1ccc2ccccc2n1,outcome,[1],inactive
same,outcome,[2],inactive
same,outcome,[3],inactive
same,outcome,[4],inactive
same,outcome,[5],inactive
same,outcome,[8],inactive
same,outcome,[7],inactive
COc1ccc2nc(NC(=O)Nc3ccccc3)sc2c1,outcome,[1],inactive
same,outcome,[2],inactive
same,outcome,[3],inactive
same,outcome,[4],inactive
same,outcome,[5],inactive
same,outcome,[6],inactive
same,outcome,[7],inactive
same,outcome,[9],inactive
same,outcome,[10],inactive
same,outcome,[11],inactive
same,outcome,[12],inactive
same,outcome,[13],inactive
CN(C(=O)CCCOc1ccc2[nH]c(=O)ccc2c1)C1CCCCC1,outcome,[1],inactive
same,outcome,[2],inactive
same,outcome,[3],inactive
same,outcome,[4],inactive
same,outcome,[5],inactive
same,outcome,[8],inactive
C[N+]1([O-])CCOCC1,outcome,[1],inactive
same,outcome,[2],inactive
same,outcome,[3],inactive
same,outcome,[4],inactive
same,outcome,[5],inactive
same,outcome,[8],inactive
same,outcome,[7],inactive
CCCCCCCCS(=O)(=O)Cl,outcome,[1],inactive
same,outcome,[2],inactive
same,outcome,[3],inactive
same,outcome,[4],inactive
same,outcome,[5],inactive
same,outcome,[8],inactive
same,outcome,[7],inactive
C[CH2][Ge]([Cl])([CH2]C)[CH2]C,outcome,[1],inactive
same,outcome,[2],inactive
same,outcome,[3],inactive
same,outcome,[4],inactive
same,outcome,[5],inactive
same,outcome,[8],inactive
CC(C[N+](C)(C)C)OC(N)=O (centres undefined),outcome,[1],inactive
same,outcome,[2],inactive
same,outcome,[3],inactive
same,outcome,[4],inactive
same,outcome,[5],inactive
same,outcome,[8],inactive
Cc1nnc(C(C)C)n1C1C[C@H]2CC[C@@H](C1)N2CC[C@@H](NC(=O)C1CCC(F)(F)CC1)c1ccccc1 (some centres undefined),outcome,[1],inactive
same,outcome,[2],inactive
same,outcome,[3],inactive
same,outcome,[4],inactive
same,outcome,[5],inactive
same,outcome,[8],inactive
